Assay outcomes: PubChem BioAssay, National Center for Advancing Translational Sciences (NCATS)
Hits are enriched below; roughly 1.3% of the tested compounds scored in any of these assays.
Vaccinia Venus = inhibitors of vaccinia virus (Venus reporter). Potency, µM (top dose mostly 36.5 µM), actives largely listed as inhibitors. hit rate 0.46% among 330,000. Vaccinia virus Venus reporter expression, fluorescence; calls by dose curve; tested in A549 cells; further: nearly all actives have a fitted effect of over 30% in size
SARS PLP yeast = blocks SARS-CoV papain-like protease in a yeast assay. S. cerevisiae expressing SARS-CoV PLpro, growth rescue. Potency, µM (doses to about 32.9 µM), hits mostly activators. hit rate 0.19% among 330,000. AID 485353; calls by dose curve; further: nearly all actives have a fitted effect of over 55% in size
AmpC no deterg = AmpC beta-lactamase inhibition without detergent | AID 485341 | hit rate 0.52% among 330,000 | AmpC nitrocefin hydrolysis, absorbance 480 nm, 0.0001% Triton | P00811 | Potency, µM (titrated, usually from 57.1 µM), most hits filed as inhibitors; further: nearly all actives have a fitted effect of over 20% in size
Target sequence (P00811 whole entry, looked up): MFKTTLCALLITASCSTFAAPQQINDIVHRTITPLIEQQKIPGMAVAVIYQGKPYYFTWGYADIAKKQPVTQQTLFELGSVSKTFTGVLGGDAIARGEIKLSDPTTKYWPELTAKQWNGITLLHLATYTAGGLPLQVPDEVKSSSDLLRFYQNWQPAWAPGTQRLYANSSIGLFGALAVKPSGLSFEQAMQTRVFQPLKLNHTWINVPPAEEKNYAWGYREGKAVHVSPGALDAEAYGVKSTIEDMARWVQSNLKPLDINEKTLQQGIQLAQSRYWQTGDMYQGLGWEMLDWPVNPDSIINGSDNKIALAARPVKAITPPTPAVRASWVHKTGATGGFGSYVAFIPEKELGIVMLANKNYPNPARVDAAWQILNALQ
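20 mM phosphate pH 7.0 + 0.01% (detergent screen) or 0.0001% Triton X-100; 5.3 nM AmpC reagent; cpd preinc 15 min RT; nitrocefin (800 uM stock) to start; A480 q20 s × 4 min; Activity was normalised to no-enzyme and no-compound control wells.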
VACV mCherry inh = vaccinia inhibition (mCherry reporter). hit rate 0.63% among 310,000. Vaccinia virus mCherry reporter infection, fluorescence. AID 720579. Potency, µM (series often up to 36.5 µM), actives largely listed as inhibitors; calls by dose curve; tested in A549 cells; further: nearly all actives have a fitted effect of over 35% in size
AMA1 RON2 block = disrupts binding of P. falciparum AMA1 to RON2; AlphaScreen AMA1-biotinylated RON2 peptide binding; Potency, µM (doses to about 58.2 µM), hits mostly inhibitors; hit rate 0.2% among 360,000; further: nearly all actives have a fitted effect of over 45% in size
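AMA1 (3D7) with his tag at 25 nM final met compounds first, then biotinylated RON2 peptide at 25 nM; detection used donor plus acceptor beads, 10 µg/mL apiece, read by AlphaScreen after 30 min at room temperature.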
AmpC inh detg = AmpC beta-lactamase inhibition with detergent present | P00811 | AmpC hydrolysis of nitrocefin, absorbance 480 nm, 0.01% Triton | Potency, µM (titrated, usually from 114 µM), hits mostly inhibitors | hit rate 0.041% among 370,000; further: nearly all actives have a fitted effect of over 25% in size
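AmpC (5.3 nM in the dispensed reagent) in 20 mM phosphate pH 7.0 with 0.01% (detergent screen) or 0.0001% Triton X-100 was preincubated with compounds for 15 min at room temperature. Nitrocefin was then added from an 800 uM solution, and hydrolysis was followed at 480 nm.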
Hits are given with their value; [ ] = dose if it differs, or a comment. Unless noted, the call rests on the fitted dose curve; in most records, active means well fitted curve in the direction sought with a large enough effect; inconclusive means small, poorly fitted or top-dose-only effect, or another doubt; inactive means no such curve, though single readings can be large; an effect the other way counts as inactive or inconclusive.

NC(CCc1ccccc1)c1csc(Nc2cnccn2)n1 (stereo not given) was read as Vaccinia Venus inconclusive, VACV mCherry inh 10µM and AMA1 RON2 block inactive.
For CC(C)N(C(=O)[C@H]1C[C@H](CC(=O)NCc2cccc(C(F)(F)F)c2)C(=O)N2CCc3c([nH]c4ccc(Cl)cc34)[C@]12C)C(C)C the results were Vaccinia Venus 11.2µM, SARS PLP yeast inactive, AmpC no deterg inactive, VACV mCherry inh inconclusive and AMA1 RON2 block inactive.
For COc1ccc2c(c1)OC[C@H]1[C@H]2N2C(=O)CN(Cc3ccc(F)cc3)C(=O)[C@@]2(C)[C@H]1c1ccccc1 the results were Vaccinia Venus inactive, SARS PLP yeast inactive, AmpC no deterg inactive, VACV mCherry inh inactive, AMA1 RON2 block inactive and AmpC inh detg inactive.
For CC1(C)CC(=O)C2=C(C1)Oc1nc3ccccc3cc1C2C(C#N)C#N (stereo not given) the results were Vaccinia Venus 11.2µM, SARS PLP yeast inactive, AmpC no deterg inactive, VACV mCherry inh inconclusive, AMA1 RON2 block inactive and AmpC inh detg inconclusive.
For O=C(CCNC(=O)c1ccc([N+](=O)[O-])cc1)Nc1ccc(F)cc1 the results were Vaccinia Venus inactive, SARS PLP yeast inactive, AmpC no deterg inactive, VACV mCherry inh inactive, AMA1 RON2 block inactive and AmpC inh detg inactive.
Screening CCC(=O)NC(c1ccc(Cl)cc1Cl)c1ccc2cccnc2c1O (stereo not given) returned Vaccinia Venus inconclusive, SARS PLP yeast inactive, AmpC no deterg inactive, VACV mCherry inh 2µM, AMA1 RON2 block inactive and AmpC inh detg inactive.
Cc1ccc(C)c(NC(=O)c2cc3ccccn3n2)c1 was read as Vaccinia Venus inactive, SARS PLP yeast inactive, AmpC no deterg 4.5µM, VACV mCherry inh inactive, AMA1 RON2 block inactive and AmpC inh detg inconclusive.
For CCc1ccccc1N(C)C(=O)c1cc2c(=O)oc3ccccc3c2s1 the results were Vaccinia Venus 2.5µM, VACV mCherry inh inactive and AmpC inh detg inactive.
O=C(NCc1ccco1)C1Cc2c(-c3cccc(F)c3)ccnc2O1 (stereo not given) was read as Vaccinia Venus inactive, VACV mCherry inh inconclusive and AMA1 RON2 block inactive.
Screening CC(=O)Nc1ccccc1-c1nc(CNC(=O)c2ccc(-n3cccn3)cc2)c(C)o1 returned Vaccinia Venus inactive and VACV mCherry inh inactive.
`CCN1CCN(Cc2ccc(NC(=O)c3ccc(C)c(NC(=O)c4cc(-c5ccc(Br)cc5)n[nH]4)c3)cc2C(F)(F)F)CC1` gave Vaccinia Venus 10µM, SARS PLP yeast inactive, AmpC no deterg inactive, VACV mCherry inh inactive, AMA1 RON2 block inactive and AmpC inh detg inactive.
`Cc1[nH]nc2ccc(-c3cncc(OC[C@@H](N)Cc4c[nH]c5ccccc45)c3)cc12` gave Vaccinia Venus 0.89µM, VACV mCherry inh inconclusive and AMA1 RON2 block inactive.
`CCn1nc(C)c(CN2CCc3c([nH]c4ccccc34)C2c2ccc(F)c(OC)c2)c1C` (stereo not given) gave Vaccinia Venus inactive, SARS PLP yeast inactive, AmpC no deterg inactive, VACV mCherry inh inactive, AMA1 RON2 block 40µM and AmpC inh detg inactive.
Screening COc1ccc(/C=C\C(=O)O[C@@H]2C(O)C(O[C@@H]3OC(C)[C@H](O[C@@H]4OCC(O[C@H]5O[C@H](CO)[C@@H](O)C(O)C5O)C(O)C4O)C(O)C3O)[C@H](OC(=O)[C@]34CCC(C)(C)C[C@@H]3C3=CCC5[C@@]6(C)CC(O)C(O[C@@H]7OC(CO)C(O)[C@H](O)[C@H]7O)[C@@](C)(C(=O)O)C6CC[C@@]5(C)[C@]3(CO)CC4)O[C@H]2C)cc1 (stereo not given in full) returned Vaccinia Venus 11µM, SARS PLP yeast inactive, AmpC no deterg inactive, VACV mCherry inh inconclusive and AMA1 RON2 block inactive.
Screening C=C1C=C(C(F)F)n2ncc(C(=O)N3CCN(c4ccccc4)CC3)c2N1 returned Vaccinia Venus inactive and VACV mCherry inh inconclusive.
CC(C)(C)c1ccc(C(=O)NCCN2CCOCC2)cc1 was read as AMA1 RON2 block inactive.
CN1CCN(S(=O)(=O)c2ccc(Sc3nnc(-c4cccs4)n3-c3ccccc3)nc2)CC1 was read as Vaccinia Venus inconclusive, SARS PLP yeast inactive, AmpC no deterg inactive, VACV mCherry inh 10µM, AMA1 RON2 block inactive and AmpC inh detg inactive.
